Common to all, as to design: scale not given: direction of the effect not stated beside the values
Test [1] has as its target Protein translocase subunit SecA (Escherichia coli (strain K12)) (UniProt P10408). The test can be described thus: Assay to Identify E. coli SecA ATPase Inhibitors. Format: functional. The conditions noted are these: 30 µM.
For test [2], the target named is T1, Ubiquitin-activating enzyme e1, putative (Leishmania donovani (strain BPK282A1)) (UniProt E9BSI1).
T1 sequence (whole entry): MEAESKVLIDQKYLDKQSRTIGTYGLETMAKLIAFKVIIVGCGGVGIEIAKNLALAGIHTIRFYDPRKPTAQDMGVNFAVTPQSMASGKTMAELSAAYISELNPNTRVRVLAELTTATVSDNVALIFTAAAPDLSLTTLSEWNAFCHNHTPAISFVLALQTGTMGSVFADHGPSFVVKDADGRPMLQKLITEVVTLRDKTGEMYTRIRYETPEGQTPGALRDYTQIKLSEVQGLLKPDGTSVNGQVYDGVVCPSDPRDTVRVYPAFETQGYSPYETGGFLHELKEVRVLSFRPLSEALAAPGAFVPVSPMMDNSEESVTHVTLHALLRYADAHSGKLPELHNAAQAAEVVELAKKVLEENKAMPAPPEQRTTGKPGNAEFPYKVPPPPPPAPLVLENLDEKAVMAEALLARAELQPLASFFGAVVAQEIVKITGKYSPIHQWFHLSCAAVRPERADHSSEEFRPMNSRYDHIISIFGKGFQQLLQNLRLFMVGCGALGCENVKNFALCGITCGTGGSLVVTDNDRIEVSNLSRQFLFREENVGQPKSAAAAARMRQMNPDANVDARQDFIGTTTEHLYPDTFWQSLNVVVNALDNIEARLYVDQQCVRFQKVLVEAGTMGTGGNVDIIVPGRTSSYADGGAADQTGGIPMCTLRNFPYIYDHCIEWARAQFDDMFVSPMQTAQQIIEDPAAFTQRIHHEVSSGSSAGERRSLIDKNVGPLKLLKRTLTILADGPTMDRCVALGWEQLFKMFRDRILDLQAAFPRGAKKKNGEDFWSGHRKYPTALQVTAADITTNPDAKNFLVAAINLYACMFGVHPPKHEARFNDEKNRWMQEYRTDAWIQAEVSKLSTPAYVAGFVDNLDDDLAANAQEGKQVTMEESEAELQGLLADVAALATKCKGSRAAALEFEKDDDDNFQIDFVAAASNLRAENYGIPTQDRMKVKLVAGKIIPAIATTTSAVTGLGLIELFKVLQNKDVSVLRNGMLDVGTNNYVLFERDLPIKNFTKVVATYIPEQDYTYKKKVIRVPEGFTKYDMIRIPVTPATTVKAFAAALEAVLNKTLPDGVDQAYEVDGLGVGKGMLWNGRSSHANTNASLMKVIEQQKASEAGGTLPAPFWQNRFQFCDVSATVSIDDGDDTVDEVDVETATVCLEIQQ
The test can be described thus: Leishmania donovani Ubiquitin Activating Enzyme (LdE1). The format is functional. The conditions noted are these: 30 µM.

The target in test [3] is AMP-activated protein kinase, AMPK (Homo sapiens) (UniProt P54646+O43741+P54619+Q9UGJ0+Q9Y478+Q13131+Q9UGI9). The experiment in a line: AMP-dependent Kinase enzyme assay. An in vitro enzyme assay that detects ADP turnover that is directly proportional to AMPK activity. This uses naive AMPK that is activated during the assay with MK-8722. Format: functional. The note with it: 30 µM.

Test [4] concerns the target Sialic acid-binding Ig-like lectin 9 (Homo sapiens) (UniProt Q9Y336). The test can be described thus: Hs-Siglec9 ALPHAscreen SOP 20170721. The conditions noted are these: 10 µM. On the technique in general: Alpha assays give light when donor and acceptor beads are brought close together.
The test system of the next test is Trypanosoma cruzi. The experiment in a line: Trypanosoma cruzi phosphomannomutase and mannose-1-phosphate guanylyltransferase assay. The format is functional. The note with it: 10 µM.
In test [5] the target is T2, Arginase-2, mitochondrial (Homo sapiens) (UniProt P78540).
T2 sequence (whole entry): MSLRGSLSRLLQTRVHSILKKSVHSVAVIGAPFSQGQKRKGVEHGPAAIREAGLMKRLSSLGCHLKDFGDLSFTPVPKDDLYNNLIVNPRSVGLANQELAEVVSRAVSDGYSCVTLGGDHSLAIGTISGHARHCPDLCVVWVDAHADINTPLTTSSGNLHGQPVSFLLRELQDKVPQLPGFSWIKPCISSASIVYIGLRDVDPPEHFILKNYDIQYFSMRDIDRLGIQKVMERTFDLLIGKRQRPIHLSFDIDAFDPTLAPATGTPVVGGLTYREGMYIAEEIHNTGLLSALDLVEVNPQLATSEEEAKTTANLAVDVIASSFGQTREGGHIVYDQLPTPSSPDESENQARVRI
The experiment in a line: in vitro enzyme assay to detect the production of urea directly proportional to the activity of Arginase II. Further: in the data most compounds retested in dose-response had high values. The conditions noted are these: 33.3 µM. Format: functional.

Test [6] has as its target T3, Proteasome subunit beta (Trypanosoma cruzi) (UniProt O96673).
T3 sequence (whole entry): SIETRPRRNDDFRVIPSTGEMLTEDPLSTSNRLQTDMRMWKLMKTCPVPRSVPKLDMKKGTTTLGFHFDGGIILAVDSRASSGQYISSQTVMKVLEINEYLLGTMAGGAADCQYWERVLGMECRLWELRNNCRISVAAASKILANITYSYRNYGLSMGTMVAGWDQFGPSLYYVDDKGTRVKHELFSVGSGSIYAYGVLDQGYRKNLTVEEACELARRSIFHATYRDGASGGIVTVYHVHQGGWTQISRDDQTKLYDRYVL
The experiment in a line: Trypanosoma cruzi proteasome chymotrypsin-like activity (TcProtChymo) assay. Further: in the data most compounds retested in dose-response had high values. Format: functional. The conditions noted are these: 9.37 µM.

For the next test, the species on record is Homo sapiens. The experiment in a line: To identify inhibition of the IFN signalling (Jak-Stat) pathway via expression of an eGFP reporter gene under the control of an IFN-stimulated response element (ISRE) containing MxA promoter. The conditions noted are these: 30 µM. Format: functional. (In general: A reporter such as luciferase makes a cellular process visible.)

Test [7] concerns the target T4, Tyrosyl-tRNA synthetase, putative (Trypanosoma cruzi (strain CL Brener)) (UniProt Q4DSP6).
T4 sequence (whole entry): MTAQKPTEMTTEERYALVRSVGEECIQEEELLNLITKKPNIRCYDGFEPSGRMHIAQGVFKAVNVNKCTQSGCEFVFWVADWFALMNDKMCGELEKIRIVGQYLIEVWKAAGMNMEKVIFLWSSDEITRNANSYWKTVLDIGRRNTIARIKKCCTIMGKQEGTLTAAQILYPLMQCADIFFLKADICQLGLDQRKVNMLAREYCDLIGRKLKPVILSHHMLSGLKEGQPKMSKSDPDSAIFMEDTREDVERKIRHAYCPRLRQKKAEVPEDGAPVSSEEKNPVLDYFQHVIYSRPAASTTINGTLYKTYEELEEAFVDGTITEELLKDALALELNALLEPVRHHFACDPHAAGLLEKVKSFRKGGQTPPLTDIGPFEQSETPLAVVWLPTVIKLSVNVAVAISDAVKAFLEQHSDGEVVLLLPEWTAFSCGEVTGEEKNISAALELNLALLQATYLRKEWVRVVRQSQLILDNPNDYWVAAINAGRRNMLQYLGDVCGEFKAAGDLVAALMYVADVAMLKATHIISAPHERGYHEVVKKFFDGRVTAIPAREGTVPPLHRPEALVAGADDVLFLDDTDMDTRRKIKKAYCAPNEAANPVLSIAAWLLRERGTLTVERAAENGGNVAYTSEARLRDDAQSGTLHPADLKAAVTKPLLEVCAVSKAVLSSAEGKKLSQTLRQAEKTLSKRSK
The test can be described thus: Trypanosoma cruzi tyrosyl tRNA synthetase (TcYRS) _High Tyrosine SOP. Further: in the data most compounds retested in dose-response had high values. The note with it: 30 µM. Format: functional.

The target of test [8] is T4, Tyrosyl-tRNA synthetase, putative (Trypanosoma cruzi (strain CL Brener)). The experiment in a line: Trypanosoma cruzi tyrosyl tRNA synthetase (TcYRS) SOP. The conditions noted are these: 30 µM. Format: functional.
The target in test [9] is Chromo domain-containing protein 1 (Saccharomyces cerevisiae (strain ATCC 204508 / S288c) (Baker's yeast)) (UniProt P32657). The experiment in a line: ScCHD-1 Enzyme Inhibition Assay. Further: in the data most compounds retested in dose-response had high values. Format: functional. The conditions noted are these: 30 µM.
Chromo domain-containing protein 1 (Saccharomyces cerevisiae (strain ATCC 204508 / S288c) (Baker's yeast)), sequence (P32657 whole entry, the tested form may be a part): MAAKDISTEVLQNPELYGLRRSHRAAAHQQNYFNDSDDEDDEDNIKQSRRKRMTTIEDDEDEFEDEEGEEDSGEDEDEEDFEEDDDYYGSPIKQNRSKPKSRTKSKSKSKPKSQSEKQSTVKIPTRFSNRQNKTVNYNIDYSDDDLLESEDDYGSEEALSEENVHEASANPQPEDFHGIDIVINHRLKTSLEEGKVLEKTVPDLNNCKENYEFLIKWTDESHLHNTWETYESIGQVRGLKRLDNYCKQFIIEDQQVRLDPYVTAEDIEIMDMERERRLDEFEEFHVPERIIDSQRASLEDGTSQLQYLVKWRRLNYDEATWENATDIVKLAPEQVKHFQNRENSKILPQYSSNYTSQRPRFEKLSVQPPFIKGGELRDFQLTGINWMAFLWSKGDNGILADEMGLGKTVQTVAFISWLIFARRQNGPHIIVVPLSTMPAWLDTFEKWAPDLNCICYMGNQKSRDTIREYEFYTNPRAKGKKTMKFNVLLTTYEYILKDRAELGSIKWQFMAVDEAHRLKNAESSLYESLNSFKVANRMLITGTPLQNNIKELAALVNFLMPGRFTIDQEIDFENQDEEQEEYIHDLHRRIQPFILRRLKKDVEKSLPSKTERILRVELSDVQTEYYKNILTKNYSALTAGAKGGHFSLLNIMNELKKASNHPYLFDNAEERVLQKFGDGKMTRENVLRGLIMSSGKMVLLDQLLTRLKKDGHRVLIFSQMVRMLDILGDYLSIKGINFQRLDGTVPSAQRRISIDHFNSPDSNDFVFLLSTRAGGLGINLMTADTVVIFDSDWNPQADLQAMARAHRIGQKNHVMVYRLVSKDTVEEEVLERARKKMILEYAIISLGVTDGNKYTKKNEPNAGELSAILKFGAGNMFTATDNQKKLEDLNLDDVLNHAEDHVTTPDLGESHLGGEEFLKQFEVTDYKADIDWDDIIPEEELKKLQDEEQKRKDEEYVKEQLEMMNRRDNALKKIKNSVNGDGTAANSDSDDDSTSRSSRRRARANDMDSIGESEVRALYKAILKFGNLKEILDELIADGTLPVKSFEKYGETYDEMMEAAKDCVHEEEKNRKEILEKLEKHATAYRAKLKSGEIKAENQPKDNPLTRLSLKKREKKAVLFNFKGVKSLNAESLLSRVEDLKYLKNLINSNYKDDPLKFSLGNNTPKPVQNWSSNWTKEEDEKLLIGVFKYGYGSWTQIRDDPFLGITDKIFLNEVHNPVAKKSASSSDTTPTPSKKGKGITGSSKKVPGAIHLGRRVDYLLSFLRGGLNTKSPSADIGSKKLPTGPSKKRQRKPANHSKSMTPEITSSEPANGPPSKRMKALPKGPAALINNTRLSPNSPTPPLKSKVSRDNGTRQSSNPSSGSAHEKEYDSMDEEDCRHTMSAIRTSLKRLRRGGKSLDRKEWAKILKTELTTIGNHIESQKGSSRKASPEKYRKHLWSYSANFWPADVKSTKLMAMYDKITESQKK

For some of these results: Potency and affinity values are given separately.

Sialic acid-binding Ig-like lectin 9 (Homo sapiens), sequence (Q9Y336 whole entry): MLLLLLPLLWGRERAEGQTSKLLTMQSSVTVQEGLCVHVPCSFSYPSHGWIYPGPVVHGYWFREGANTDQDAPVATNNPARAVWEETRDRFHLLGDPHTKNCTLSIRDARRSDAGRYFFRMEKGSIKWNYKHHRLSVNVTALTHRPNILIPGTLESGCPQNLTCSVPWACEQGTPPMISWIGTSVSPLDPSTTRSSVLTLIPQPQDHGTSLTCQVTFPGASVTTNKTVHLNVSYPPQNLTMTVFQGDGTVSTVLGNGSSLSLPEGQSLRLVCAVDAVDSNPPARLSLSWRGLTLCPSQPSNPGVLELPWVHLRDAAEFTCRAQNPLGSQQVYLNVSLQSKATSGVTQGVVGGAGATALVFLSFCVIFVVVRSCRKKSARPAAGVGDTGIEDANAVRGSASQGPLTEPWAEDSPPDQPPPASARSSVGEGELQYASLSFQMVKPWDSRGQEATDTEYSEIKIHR
Protein translocase subunit SecA (Escherichia coli (strain K12)), sequence (P10408 whole entry): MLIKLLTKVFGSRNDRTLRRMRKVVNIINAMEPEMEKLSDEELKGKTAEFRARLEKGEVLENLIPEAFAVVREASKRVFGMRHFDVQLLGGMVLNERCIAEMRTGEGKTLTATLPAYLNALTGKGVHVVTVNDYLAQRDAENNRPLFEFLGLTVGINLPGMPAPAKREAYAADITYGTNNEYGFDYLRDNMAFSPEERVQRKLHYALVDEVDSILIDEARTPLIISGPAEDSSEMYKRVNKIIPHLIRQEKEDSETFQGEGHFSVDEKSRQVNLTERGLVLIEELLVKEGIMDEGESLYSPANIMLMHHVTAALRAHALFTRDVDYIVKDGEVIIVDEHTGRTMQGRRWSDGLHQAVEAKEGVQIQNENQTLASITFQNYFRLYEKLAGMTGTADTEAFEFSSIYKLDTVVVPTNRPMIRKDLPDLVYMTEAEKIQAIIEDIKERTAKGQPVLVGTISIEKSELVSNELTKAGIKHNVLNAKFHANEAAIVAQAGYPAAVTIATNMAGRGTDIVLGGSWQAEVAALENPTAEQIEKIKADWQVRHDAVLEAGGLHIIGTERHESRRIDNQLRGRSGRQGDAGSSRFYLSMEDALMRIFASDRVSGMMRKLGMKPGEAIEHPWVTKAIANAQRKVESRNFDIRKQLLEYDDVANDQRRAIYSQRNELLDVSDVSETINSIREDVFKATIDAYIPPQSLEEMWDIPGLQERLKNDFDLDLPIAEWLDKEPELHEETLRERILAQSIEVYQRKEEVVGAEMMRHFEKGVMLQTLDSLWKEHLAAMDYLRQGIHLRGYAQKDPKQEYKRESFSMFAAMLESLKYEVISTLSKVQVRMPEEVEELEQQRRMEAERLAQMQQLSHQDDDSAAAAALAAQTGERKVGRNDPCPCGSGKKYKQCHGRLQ

As for `O=C([C@H]1C[C@@H]2CCN(C3CCOCC3)C[C@@H]2O1)N1CCOCC1`, the Percent Effect in [1] was 4.05%; in test [2], 5.33%; in [3], -5.76%; in test [4], 14.3%; with Trypanosoma cruzi, -3.48%; in test [5], -54.7%. Further, the Percent Effect was 16.8% in test [6]; -8.99% in the test filed under Homo sapiens; 7.29% in test [7]; 12.5% in test [8]; -5.71% in test [9].

On to `Cn1cc(NS(=O)(=O)c2ccc(OC(F)(F)F)cc2)ccc1=O`, for which the Percent Effect in [1] is -4.62%; in test [2], 7.59%; in [3] it was -136%; in [4] it was -4.96%; in the test on Trypanosoma cruzi, -9.73%; in test [5] it was -1.9%. Moreover, the Percent Effect was 0.246% in [6]; 62.5% in the test filed under Homo sapiens; 0.493% in [7]; 8.86% in test [8]; -4.48% in test [9].

Take `COCCN1CCN(C(C)C(=O)Nc2ccnn2C(C)C)CC1` (stereo unspecified): the Percent Effect was -4.97% in test [1]; 2.7% in [2]; 2.76% in test [3]; 0.97% in test [4]; -1.95% in the test on Trypanosoma cruzi; 0.417% in [5]. The Percent Effect in [6] was 7.35%; in the test listed under Homo sapiens, -1.59%; in test [7] it was 4.95%; in [8] it was 1.22%; in [9], -1.09%.

Consider `CC(C)n1c(=O)nc2n1C(=O)N(c1ccccc1)C2`, for which the Percent Effect in [1] was -3.47%; in [2], 18.4%; in test [3], -0.93%; in [4] it was -3.33%; in the test with Trypanosoma cruzi, 0.682%; in test [5], -4.73%. The Percent Effect in [6] was 14.7%; in the test listed under Homo sapiens, -2.62%; in [7], 6.38%; in test [8], 18.2%; in test [9] it was -9.74%.

`Cn1cc(CN2CCCC3(CCN(c4nncs4)C3)C2)cn1` (stereo unspecified): the Percent Effect in test [1] was -9.67%; in test [2] it was 2.7%; in test [3], 2.26%; in test [4], -4.09%; in the test with Trypanosoma cruzi it was -2.83%; in test [5], -1.24%. The Percent Effect was 1.97% in test [6]; -4.18% in the test listed under Homo sapiens; 1.07% in [7]; 6.17% in test [8]; -0.679% in [9].

For the compound `O=C(CCN1CCCC1=O)NCc1cccnc1Oc1ccccc1`, the Percent Effect is -6.95% in test [1]; -8.22% in [2]; 0.461% in test [3]; 2.58% in test [4]; 0.595% in the test with Trypanosoma cruzi; -1.2% in test [5]. Besides, the Percent Effect in test [6] was 4.88%; in the test listed under Homo sapiens it was -2.67%; in [7], 1.04%; in test [8] it was 6.17%; in test [9], -1.4%.

Regarding `Cc1ncsc1C(=O)N1CCCC(c2noc(C(C)C)n2)C1` (stereo unspecified), the Percent Effect in [1] was -4.54%; in [2] it was 15.3%; in [3], -8.18%; in test [4], 26.1%; in the test with Trypanosoma cruzi, 2.43%; in [5] it was 33.5%. Also, the Percent Effect in test [6] is 15.3%; in the test listed under Homo sapiens it was 7.22%; in test [7] it was 6.32%; in [8] it was 15.4%; in test [9] it was -10.2%.

Take `CC(C)Cc1noc(CN2CCN(C(=O)c3cccc(F)c3)CC2)n1`: the Percent Effect was -4.75% in test [1]; -2.74% in test [2]; 1.5% in [3]; 5.59% in [4]; 1.39% with Trypanosoma cruzi; 0% in test [5]. For the same compound, the Percent Effect amounted to 1.97% in test [6]; 0.357% in the test listed under Homo sapiens; 4.17% in [7]; 1.24% in [8]; 6.05% in test [9].

Consider `CCn1c(C(=O)N2CCN(C(=O)NC(C)C)CC2)cc2ccccc21`, for which the Percent Effect in [1] was -9.42%; in test [2] it was 2.6%; in test [3], 5.86%; in test [4], -4.68%; with Trypanosoma cruzi it was -3.37%; in test [5] it was 0.356%. Also, the Percent Effect in test [6] was 6.93%; in the test filed under Homo sapiens, 14.7%; in test [7], 0%; in test [8], 0%; in test [9], -7.12%.

As for `Cc1nn(C)c(C)c1CC(=O)N1CCCC(n2cccn2)C1` (stereo unspecified), the Percent Effect is -2.93% in test [1]; -5.26% in test [2]; -2.25% in [3]; -1.17% in test [4]; 6.26% in the test with Trypanosoma cruzi; -5.4% in test [5]. Besides, the Percent Effect in test [6] was 2.12%; in the test listed under Homo sapiens, -14.2%; in test [7] it was 3.45%; in test [8], 3.7%; in test [9] it was 0.321%.

With `COCC1Cn2nnc(-c3cnn(C)c3)c2CN1Cc1ccco1` (stereo unspecified), the Percent Effect in [1] was -2.03%; in test [2], 2.7%; in [3] it was -7.24%; in [4], 5.87%; in the test on Trypanosoma cruzi, 1.37%; in test [5], 23.8%. Besides, the Percent Effect is 9.72% in [6]; -17.4% in the test filed under Homo sapiens; 11.9% in [7]; 15.8% in test [8]; -5.92% in test [9].

Values taken from ChEMBL document CHEMBL3988442, “University of Dundee, Small-Polar-MMV Screening Library” (2021).
